Where “and” joins values, the source holds several entries; their conditions need not be identical. Equal values may be shown once. Compounds without any hit were thinned out: in the full panel of roughly 83,000, 20% have a hit.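 Testing used 96-well plates and a 48-hour single-concentration exposure. Example: -40 means 40% of the starting cells died.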 Calls of active or inactive are those of the source. The calls were made as follows: active = growth percent below 10; inactive = the rest.
Columns and labels:
Assay in all cases: NCI-60 one-dose screen, 48 h (100 = growth as untreated, 0 = no growth, -100 = all killed)
[1] = tested on: DU-145 prostate; conditions: 10 µM
[2] = tested on: K-562 leukemia; conditions: 10 µM
[3] = tested on: MALME-3M melanoma; conditions: 10 µM
[4] = tested on: MDA-MB-231 breast; conditions: 10 µM
[5] = tested on: RXF 393 renal; conditions: 10 µM
[6] = tested on: SF-268 CNS; conditions: 10 µM
[7] = tested on: SF-295 CNS; conditions: 10 µM
[8] = tested on: SF-539 CNS; conditions: 10 µM
[9] = tested on: UACC-257 melanoma; conditions: 10 µM
[10] = tested on: M14 melanoma; conditions: 10 µM
[11] = tested on: HCT-15 colon; conditions: 10 µM
[12] = tested on: HT29 colon; conditions: 10 µM
[13] = tested on: SNB-19 CNS; conditions: 10 µM
[14] = tested on: U251 CNS; conditions: 10 µM
[15] = tested on: PC-3 prostate; conditions: 10 µM
[16] = tested on: SK-MEL-5 melanoma; conditions: 10 µM
[17] = tested on: UACC-62 melanoma
[18] = tested on: LOX IMVI melanoma; conditions: 10 µM
[19] = tested on: SK-MEL-28 melanoma; conditions: 10 µM
[20] = tested on: SNB-75 CNS; conditions: 10 µM

Measured: growth

FC(F)(F)c1ccc2c(c1)N(CCCN1CCN(C3CC3)CC1)c1ccccc1S2
active: [1] 2.25% | [6] -4.95% | [7] 3.21%
inactive: [2] 24.5% | [3] 96.7% | [4] 83% | [5] 80.7% | [8] 94.2% | [9] 74.4% | [10] 34.3% | [11] 68.7% | [12] 36.1% | [13] 43% | [14] 25.8% | [15] 48.5% | [16] 81% | [17]; 10 µM unless noted 54% | [18] 37.6% | [19] 93.8%

O=C(O)c1cc([N+](=O)[O-])ccc1Cl
inactive: [1] 121% | [2] 97.7% | [3] 131% | [4] 101% | [5] 112% | [6] 114% | [7] 101% | [8] 105% | [9] 99.5% | [10] 114% | [11] 100% | [12] 84.3% | [13] 99.4% | [14] 106% | [15] 88.8% | [16] 100% | [17]; 10 µM unless noted 95.6% | [18] 99.5%

O=S(=O)(O)c1cc(O)c2c(N=Cc3ccccc3O)c(S(=O)(=O)O)ccc2c1
inactive: [1] 109% | [2] 96.7% | [3] 97.9% | [4] 127% | [5] 105% | [6] 102% | [7] 81.9% | [8] 94.3% | [9] 111% | [10] 94.4% | [11] 99.9% | [12] 103% | [20] 93.4% | [13] 108% | [15] 95.5% | [16] 103% | [17]; 10 µM unless noted 113% | [19] 114%

NC(=S)CN1CCOCC1
inactive: [1] 107% | [2] 97.7% | [3] 110% | [4] 106% | [5] 115% | [6] 102% | [7] 131% | [8] 111% | [9] 117% | [10] 120% | [11] 107% | [12] 100% | [13] 104% | [14] 102% | [15] 91.9% | [16] 106% | [17]; 10 µM unless noted 99% | [18] 104% | [19] 106%

O=C(O)c1ccnc(Br)c1
inactive: [1] 111% | [2] 109% | [3] 107% | [4] 115% | [5] 106% | [6] 107% | [7] 100% | [8] 97.5% | [9] 104% | [10] 107% | [11] 106% | [12] 110% | [20] 89.5% | [13] 103% | [15] 86.1% | [17]; 10 µM unless noted 106% | [18] 107% | [19] 111%

O=C(Nc1cc(-c2ccccc2)[nH]n1)c1ccc(Cl)cc1
inactive: [1] 77.6% | [2] 61.1% | [3] 92.6% | [4] 114% | [5] 32.4% | [6] 74.2% | [7] 71.2% | [8] 66.2% | [9] 77.9% | [10] 64.4% | [11] 61.4% | [12] 67.2% | [13] 65.2% | [14] 70.2% | [15] 75.9% | [16] 87.6% | [17]; 10 µM unless noted 79.7% | [18] 89.5% | [19] 117%

CC(C)CCOC(=O)c1ccccc1
inactive: [1] 108% | [2] 102% | [3] 96.9% | [4] 104% | [5] 119% | [6] 102% | [7] 100% | [8] 98.8% | [9] 101% | [10] 100% | [11] 111% | [12] 108% | [20] 95.6% | [13] 105% | [15] 97.9% | [16] 105% | [17]; 10 µM unless noted 104% | [18] 101% | [19] 103%

CN(C)Cc1cc(C(C)(C)CC(C)(C)C)ccc1O
inactive: [1] 126% | [2] 108% | [3] 100% | [4] 96.9% | [5] 138% | [6] 106% | [7] 95.6% | [8] 90.8% | [9] 112% | [10] 98% | [11] 79.4% | [12] 99.9% | [20] 79.9% | [14] 90.8% | [15] 84.1% | [16] 100% | [17]; 10 µM unless noted 99.5% | [18] 94.9% | [19] 109%

O=C(O)[C@@H]1[C@H]2C[C@H]3c4[nH]c5ccccc5c4CCN3C[C@@H]2CC[C@@H]1O
inactive: [1] 106% | [2] 129% | [3] 66.1% | [4] 108% | [5] 111% | [6] 107% | [7] 99.2% | [8] 108% | [9] 105% | [10] 91.5% | [11] 106% | [12] 103% | [20] 88.4% | [13] 111% | [16] 111% | [17]; 10 µM unless noted 99.4% | [18] 103% | [19] 120%

CSC(=N\N=C\c1ccc(N(C)C)cc1)/N=C/N(C)C
inactive: [1] 117% | [2] 111% | [3] 104% | [4] 106% | [5] 95.1% | [6] 111% | [7] 84.6% | [8] 96% | [9] 100% | [10] 104% | [11] 96.1% | [12] 113% | [20] 102% | [13] 100% | [15] 106% | [16] 101% | [17]; 10 µM unless noted 112% | [19] 111%

CC(=Nc1ccccc1)C1=C(O)C(Cc2cccc(F)c2)NC1=O (stereo not drawn)
active: [1] -37.9% | [2] 5.47% | [7] -5.61% | [8] -17.5% | [10] 7.5% | [11] 8.21% | [12] -12.1% | [16] 1.57% | [18] 5.05%
inactive: [3] 39.8% | [4] 25.9% | [5] 41.7% | [6] 31.1% | [9] 40.6% | [20] 78.3% | [13] 36.2% | [17]; 10 µM unless noted 32.9% | [19] 63.5%

O=C(O)c1cccc([N+](=O)[O-])c1
inactive: [1] 104% | [2] 96% | [3] 105% | [4] 102% | [5] 117% | [6] 100% | [7] 94.9% | [8] 103% | [9] 107% | [10] 104% | [11] 108% | [12] 111% | [20] 94.3% | [13] 106% | [15] 93.1% | [16] 107% | [17]; 10 µM unless noted 101% | [18] 99.2% | [19] 112%

C[N+](C)=c1ccc2nc3c(cc(Nc4ccccc4)c4ccccc43)oc-2c1
inactive: [1] 55.4% | [2] 38.5% | [3] 28.2% | [4] 47% | [5] 69.2% | [6] 80.3% | [7] 59.5% | [8] 74.3% | [9] 38.6% | [10] 33.9% | [11] 56.7% | [12] 52.2% | [20] 86.7% | [13] 57.2% | [15] 47.3% | [17]; 10 µM unless noted 44.8% | [18] 30.4% | [19] 23.5%

C=CC(O)CCC (stereo not drawn)
inactive: [1] 112% | [2] 104% | [3] 106% | [4] 106% | [5] 121% | [6] 107% | [7] 91.1% | [8] 102% | [9] 90.3% | [10] 106% | [11] 98% | [12] 99.7% | [20] 95.7% | [13] 100% | [16] 107% | [17]; 10 µM unless noted 95.9% | [18] 98.6% | [19] 98.3%

CCOc1ccc(Br)cc1/C=N\N=C\c1cc(Br)ccc1OCC
inactive: [1] 102% | [2] 95.3% | [3] 105% | [4] 108% | [5] 145% | [6] 97.6% | [7] 100% | [8] 101% | [9] 92.7% | [10] 98.6% | [11] 109% | [12] 107% | [20] 98.5% | [13] 117% | [15] 93.8% | [16] 109% | [17]; 10 µM unless noted 104% | [18] 105% | [19] 115%

Oc1ccc(O)cc1
inactive: [1] 105% | [2] 98.1% | [3] 102% | [4] 109% | [5] 135% | [6] 106% | [7] 114% | [8] 90.1% | [9] 97.8% | [10] 108% | [11] 101% | [12] 97.7% | [20] 102% | [13] 115% | [15] 89.2% | [17]; 10 µM unless noted 103% | [18] 92.6% | [19] 112%

CC(=O)c1sc2c(c1OC(=O)c1ccc(Cl)cc1Cl)c(=O)n(-c1ccccc1)c(=S)n2-c1ccccc1
active: [2] 0.912% | [3] -79.2% | [4] -41.5% | [5] 6.34% | [7] -32.1% | [8] -39.6% | [10] -76.1% | [11] 3.9% | [12] -23.9% | [14] 1.6% | [15] -29.7% | [17]; 100 µM -11.6% and -45.7% | [18] -18.9%
inactive: [1] 44.1% | [6] 18.9% | [9] 49% | [13] 16.3% | [16] 42.7% | [17]; 10 µM 29.4%

[O-][N+](=Nc1cccc(Cl)c1)c1cccc(Cl)c1
inactive: [1] 108% | [2] 133% | [3] 101% | [4] 102% | [5] 102% | [6] 110% | [7] 104% | [8] 92.8% | [9] 117% | [10] 96.4% | [11] 78.1% | [12] 106% | [13] 100% | [14] 84.1% | [15] 96.4% | [16] 95.9% | [17]; 10 µM unless noted 87.5% | [18] 97.4% | [19] 113%

Reference: PubChem BioAssay (NCI)
